Results: PubChem BioAssay (NCI)
The panel holds about 79,000 compounds, 15% with a hit somewhere; the sample as a whole holds those more often. Cut-off read from the data, not from the text of the source: active = growth inhibition above about 70%; inactive = the rest.

What was measured:
[1] = NCI Yeast Anticancer Drug Screen. Data for the rad50 strain (AID 155);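 note: 0% = growth of vehicle-only cultures of the same strain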; details: S. cerevisiae rad50 strain growth inhibition; at 50.0 µM; stronger effect = higher value
Procedure, shortened: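 A DNA repair-deficient yeast mutant serves as the test organism; compound-induced growth inhibition is calculated against vehicle-treated cells.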

[2] = NCI Yeast Anticancer Drug Screen. Data for the mec2-1 strain (AID 157); details: S. cerevisiae mec2-1 strain, at 50.0 µM, stronger effect = higher value
Procedure, shortened: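 Using mec2-1 yeast: add compound, measure growth, express inhibition versus vehicle-treated cultures.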

[3] = NCI Yeast Anticancer Drug Screen. Data for the sgs1 mgt1 strain (AID 161);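 note: 0% = growth of cultures given vehicle only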; details: S. cerevisiae sgs1 mgt1 strain, at 50.0 µM, stronger effect = higher value
Procedure, shortened: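 Compounds are added to genetically altered yeast, and growth is compared with cultures given vehicle alone to give percent inhibition.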

[4] = NCI Yeast Anticancer Drug Screen. Data for the cln2 rad14 strain (AID 165);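 note: 0% = growth equal to vehicle treated cultures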; details: S. cerevisiae cln2 rad14 strain, at 50.0 µM, stronger effect = higher value
Procedure, shortened: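 Yeast strain cln2 rad14, bearing defects in cell cycle control and DNA repair, serves as the test system; values reflect growth inhibition compared with vehicle.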

[5] = NCI Yeast Anticancer Drug Screen. Data for the bub3 strain (AID 167); details: S. cerevisiae bub3 mutant strain, at 50.0 µM, stronger effect = higher value
Procedure, shortened: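 Inhibition values come from growth of compound-treated mutant yeast normalised to vehicle-treated controls.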

[6] = NCI Yeast Anticancer Drug Screen. Data for the mlh1 rad18 strain (AID 175); details: S. cerevisiae mlh1 rad18 strain growth inhibition; at 50.0 µM; stronger effect = higher value
Procedure, shortened: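 Steps: expose repair-defective yeast to compound; measure growth; express inhibition against vehicle-treated controls.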

Measured: growth inhibition

CC1SC2=NC3=C(c4ccccc4C3=O)C(c3ccc(Br)cc3)N2C1=O (stereo not drawn)
inactive: [1] -37.5% | [2] -15.9% | [3] -36.3% | [4] -15.8% | [5] -37% | [6] -32.8%

COc1ccc2c(c1)OC(OC)(c1ccc(OC)c(OC)c1)C(O)(OC)C2=O (stereo not drawn)
inactive: [1] 39.4% | [2] 14.8% | [3] 27.6% | [4] 19.6% | [5] 11.8% | [6] 29%

CCCC#CCN(CCCC)CCCC
inactive: [1] -8.95% | [2] 0.15% | [3] -3.8% | [4] -7.9% | [5] 58% | [6] -20.1%

CCCCCCCNc1nc(N)nc(Cl)n1
inactive: [1] -0.15% | [2] -4.6% | [3] 5.75% | [4] 8.75% | [5] -9.4% | [6] 10.9%

CC(=O)OC1CC2CC1C1C=CCC21 (stereo not drawn)
inactive: [1] 10.3% | [2] 3.75% | [3] 19.8% | [4] 11.3% | [5] 6.5% | [6] 0.65%

CC(C)C1NC(=O)CC(c2ccccc2)N(N=O)C1c1ccccc1 (stereo not drawn)
inactive: [1] -29.3% | [2] -9% | [3] -4.85% | [4] -14.9% | [5] -5.9% | [6] -16.8%

O=[P+](O)c1cc2c3ccccc3ccc2c2ccccc12
inactive: [1] -34.9% | [2] 11.8% | [3] 32% | [4] -12.3% | [5] 33% | [6] -0.55%

O=C(N=c1nc(NC(=O)c2ccccc2)ss1)c1ccccc1
inactive: [1] -0.25% | [2] 7.7% | [3] -2.8% | [4] -42.2% | [5] -17.1% | [6] 13.2%

C[Si](C)(CCCNCCN)O[Si](C)(C)CCCNCCN
inactive: [1] -7.3% | [2] -24.1% | [3] 5.65% | [4] -2.1% | [5] 9.2% | [6] 9.95%

COc1cc2oc3c(C)c(=O)cc4oc(-c5ccccc5)cc(c2c2c1CCC(c1ccccc1)O2)c43 (stereo not drawn)
inactive: [1] -23.6% | [2] -5.9% | [3] -20.1% | [4] 4.35% | [5] -20.2% | [6] -0.7%

COc1ccc(CCNC(=S)N/C=C\c2nc3ccccc3[nH]c2=O)cc1OC
inactive: [1] 11.1% | [2] 2.8% | [3] 6.15% | [4] 11.3% | [5] 8% | [6] 19.9%

N#CCc1ccc(Nc2cc(=O)[nH]c(=O)[nH]2)cc1
inactive: [1] -7.5% | [2] 1.5% | [3] 3.65% | [4] -35.1% | [5] -7.5% | [6] -7.55%

Cc1ccsc1C(=O)c1ccccc1[N+](=O)[O-]
inactive: [1] -3.65% | [2] -13.3% | [3] -6.7% | [4] -20.8% | [5] -7.35% | [6] 6.25%

NC(CCC(=O)NC1(C(=O)O)C2CC3CC(C2)CC1C3)C(=O)O (stereo not drawn)
inactive: [1] 6% | [2] -0.1% | [3] -5% | [4] -18% | [5] -4.4% | [6] 4.85%

CC1OC(C)(c2ccccc2)OC1C (stereo not drawn)
inactive: [1] 18.1% | [2] 13.8% | [3] 27.1% | [4] -26.5% | [5] 32.7% | [6] 41.7%

CN1C(=O)CC2C(=O)N(Cc3ccccc3)C(=O)C2C1=O (stereo not drawn)
inactive: [1] 14% | [2] -4% | [3] -0.8% | [4] 11.6% | [5] 1.3% | [6] -2.85%

NC(=O)c1ccc2c(ccc3ccccc32)c1
inactive: [1] 48.5% | [2] 4.75% | [3] 5.05% | [4] -36% | [5] -1.8% | [6] -2.75%

CC(NCCCNC(C)C(=O)O)C(=O)O (stereo not drawn)
inactive: [1] 21.8% | [2] 1.45% | [3] 26.8% | [4] 32.3% | [5] 11.1% | [6] 13.4%

O=C(Cc1ccccc1)NN1C(=O)/C(=C\c2cccc([N+](=O)[O-])c2)SC1=Nc1ccccc1
inactive: [1] -2.7% | [2] -15.2% | [3] 9.95% | [4] 17.1% | [5] -14.8% | [6] 0.85%

COc1ccc(CSC(=S)Nc2ccc(N=Nc3ccccc3)cc2)cc1
inactive: [1] 33.7% | [2] 11.6% | [3] 24.6% | [4] 25.4% | [5] -7.3% | [6] 1.55%

COC(CNc1nc2c(s1)c1c(O)c3c(O)c(C)c4c(c32)C(=O)C(C)(O/C=C\C(OC)C(C)C(OC(C)=O)C(C)C(O)C(C)C(O)C(C)/C=C/C=C(/C)C(=O)N1)O4)OC (stereo not drawn)
inactive: [1] 6.15% | [2] -5.6% | [3] -13% | [4] 14.3% | [5] -15.6% | [6] -4.65%

Nc1nc(CCl)nc(N2CCOCC2)n1
inactive: [1] 6.3% | [2] 1.65% | [3] 7.7% | [4] 20.4% | [5] 19.4% | [6] -20.2%

COc1ccc2[nH]c(C)cc2c1CN
inactive: [1] -0.65% | [2] -14.3% | [3] 15.1% | [4] -24.9% | [5] -20.2% | [6] 26.4%

C=C1CN=C(Nc2ccc(F)cc2F)S1
inactive: [1] -0.15% | [2] 7.3% | [3] -14.6% | [4] 8.15% | [5] 1.75% | [6] 2.65%

CCOCC1c2ccccc2CCN1Cc1c[nH]c2ccccc12 (stereo not drawn)
inactive: [1] 9.65% | [2] -21.2% | [3] -2.85% | [4] -5.15% | [5] 0.6% | [6] -4.55%

CCOC(=O)NC1C2CC3C(C2)C31 (stereo not drawn)
inactive: [1] -54.6% | [2] -32.7% | [3] -29.4% | [4] -20.6% | [5] -52.4% | [6] -32.5%

COC(=O)/C=C(/Nc1ccccc1C(=O)O)C(=O)OC
inactive: [1] -5.55% | [2] 20.1% | [3] -5.15% | [4] 2.85% | [5] -16.1% | [6] -21.1%

O=C(CN1CCCC1)Nc1ccc2sc3ccccc3c(=O)c2n1
inactive: [1] 17.2% | [2] -29.7% | [3] -5.75% | [4] 21.6% | [5] 11% | [6] 3.55%

O=C(c1ccccc1)c1ccc2ccc(F)cc2c1C(=O)O
inactive: [1] -4% | [2] 17.9% | [3] 2.05% | [4] -17.9% | [5] 16.6% | [6] -7.7%

CC(=O)c1ccncc1
inactive: [1] -38.2% | [2] -0.7% | [3] 6.65% | [4] -27.4% | [5] -1.6% | [6] 20.6%

CCOC(=O)C1=C(C)N(NC(N)=O)C2(O)CCCC(=O)C12C (stereo not drawn)
inactive: [1] 5.35% | [2] -0.45% | [3] 0.65% | [4] -52.2% | [5] -3.8% | [6] 2.2%

C#CCOC(=O)c1ccc(C(=O)OCC#C)cc1
inactive: [1] 11.9% | [2] -17.3% | [3] -9.3% | [4] 8.35% | [5] 3.15% | [6] -20.7%

COC(=O)c1cc(O)c(C(=O)OC)s1
inactive: [1] 3.05% | [2] -9.75% | [3] -0.55% | [4] -27.9% | [5] 14.8% | [6] 11.2%

O=C(c1cccc(C(=O)N(c2ccccc2)c2ccccc2)n1)N(c1ccccc1)c1ccccc1
inactive: [1] -47.5% | [2] -11.2% | [3] -32.1% | [4] 15.6% | [5] -11.8% | [6] -1.8%

COC(=O)C1C2C=CC(CC2)C1C(=O)OC (stereo not drawn)
inactive: [1] 1.9% | [2] 5.65% | [3] -0.3% | [4] -22.1% | [5] -10.8% | [6] 7.95%

CC(C)(C)OC(=O)Cn1ncn(NC(=O)Cc2ccccc2)c1=O
inactive: [1] -20.5% | [2] -24.5% | [3] -21.4% | [4] -56.2% | [5] -38.2% | [6] -0.1%

OC(C1CCCCCCCCCC1)C(O)C1CCCCCCCCCC1 (stereo not drawn)
inactive: [1] -35.5% | [2] -38.6% | [3] 2.8% | [4] 15.3% | [5] -38% | [6] -8.85%

CCC(=O)OCc1ccc(Cl)cc1
inactive: [1] 23.9% | [2] 11.4% | [3] 7.9% | [4] 8.6% | [5] 12.4% | [6] 4.9%
